# Compound activity as filed in PubChem BioAssay.
# Compounds with a hit are over-represented: about 10% of the library has one in this group of screens.
# PLK1 PBD block = inhibitors of human PLK1 polo-box domain binding. Potency, µM, for inactives: max response, negative = inhibition, hits mostly inhibitors. 2.8% of 360,000 active. P53350. Plk1 PBD binding of FITC phosphopeptide, fluorescence polarization; also: potency is read from the fitted curve at half-maximal effect; series mostly up to about 57 µM; nearly all actives have a fitted effect of over 65% in size
# Target sequence (P53350 whole entry, looked up, the tested form may be a part): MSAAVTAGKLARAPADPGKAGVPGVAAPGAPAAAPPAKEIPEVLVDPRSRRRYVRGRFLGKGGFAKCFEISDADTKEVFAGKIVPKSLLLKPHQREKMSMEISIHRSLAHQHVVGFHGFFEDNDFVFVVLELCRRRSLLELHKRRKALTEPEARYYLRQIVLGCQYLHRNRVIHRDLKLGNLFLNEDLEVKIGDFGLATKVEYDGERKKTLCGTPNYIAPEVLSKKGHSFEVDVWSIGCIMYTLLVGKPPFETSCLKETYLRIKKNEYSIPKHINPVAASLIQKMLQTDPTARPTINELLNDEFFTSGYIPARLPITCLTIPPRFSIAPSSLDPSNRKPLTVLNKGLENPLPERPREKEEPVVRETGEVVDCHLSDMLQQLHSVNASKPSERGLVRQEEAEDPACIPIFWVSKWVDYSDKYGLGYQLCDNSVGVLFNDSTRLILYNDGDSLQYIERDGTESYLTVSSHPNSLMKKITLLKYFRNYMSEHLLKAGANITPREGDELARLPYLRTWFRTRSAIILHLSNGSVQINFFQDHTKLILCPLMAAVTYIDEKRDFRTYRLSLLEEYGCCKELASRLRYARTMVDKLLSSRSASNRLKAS
# CCT modulator = cytosolic chaperonin activity modulation | purified chaperonin ATPase assay, HTRF ADP detection, 30 min | activity change, % (concentration not given with the values), hits read low | 0.3% of 360,000 active; in the data active = activity change below about -30%
#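 TRiC (40 or 20 nM final, by batch activity) in 30 mM Tris pH 7.4, 100 mM KCl, 5 mM MgCl2, 1 mM DTT was treated with compound at 76 uM single dose, then 10 uM ATP, 30 min at 37 °C. ADP was read by HTRF Transcreener.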
# Sfp inh = Sfp phosphopantetheinyl transferase inhibition; AID 1490; Biochemical Sfp PPTase activity, qHTS; 3.5% of 310,000 active; Q9F4F7; Potency, µM, inactives show largest response in the series, negative = inhibition, most hits filed as inhibitors;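 also: the enzyme is Sfp with the accession as filed and its product quenches rhodamine fluorescence; potency is read from the fitted curve at half-maximal effect; 0% = enzyme reaction without inhibitor and -100% = no enzyme wells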
#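 Reaction rates are the 30-min fluorescence difference (ex 525, em 598 nm) in wells containing 15 nM Sfp, 5 uM rhodamine-CoA and 12.5 uM BHQ-2-YbbR at pH 7.6 with 10 mM MgCl2.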
# VDR inhibitor = vitamin D3 receptor (human) inhibition | P11473 | AID 504847 | VDR-SRC2-3 peptide fluorescence polarization, 2 h | Potency, µM, for the others: max response, negative = inhibition, actives largely listed as inhibitors | 0.93% of 400,000 active; also: potency is read from the fitted curve at half-maximal effect
#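 Reagent solutions, kept cold and dark, are dispensed first; compounds are then pinned in at 23 nl, plates briefly spun, and incubated 2 h at ambient temperature. Inhibition of VDR–SRC2-3 peptide binding is read by fluorescence polarization.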
# G9a block = blocks human histone lysine methyltransferase G9a. Q96KQ7. G9a H3K9 monomethylation, AlphaScreen, 2 h. Potency, µM (highest dose often 102 µM), for the others: top-dose activity, negative = inhibition, hits mostly inhibitors. 8.8% of 350,000 active; also: potency is read from the fitted curve at half-maximal effect; nearly all actives have a fitted effect of over 75% in size
#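 Chemiluminescent proximity detection of H3K9 monomethylation, read after 10 min bead incubation in the dark. Reaction: 20 nM G9a, 500 nM biotin-H3K9 peptide, 20 uM SAM cofactor, 2 h, room temperature, following 15 min enzyme-compound preincubation.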
# MmCpn inh = blocks the Methanococcus maripaludis chaperonin Mm-Cpn | purified Mm-Cpn ATPase, ADP Transcreener TR-FRET | Potency, µM (doses to about 76.9 µM), without a hit: top-dose activity, negative = inhibition, most hits filed as inhibitors | AID 504842 | 0.031% of 330,000 active; also: potency is read from the fitted curve at half-maximal effect; nearly all actives have a fitted effect of over 80% in size
#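 Purified archaeal Mm-CPN (25nM final) preincubated 10 min at 37degC with compound, then 10uM ATP for 30 min at 37degC; ADP measured by HTRF Transcreener TR-FRET; buffer 30 mM TRIS pH 7.4, 100mM KCl, 5mM MgCl2, 1mM DTT.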
# * marks the source's active call; other numbers are inactive results; ? = inconclusive; . = no result given; [ ] = dose if it differs, or a comment. Unless noted, calls follow the shape of the dose curve; as a rule, active = well fitted curve in the direction sought with a large enough effect; inconclusive = small, poorly fitted or top-dose-only effect, or another doubt; inactive = no such curve, though single readings can be large; an effect the other way counts as inactive or inconclusive. Unless noted, % is scaled to controls: 0 for no effect and ±100 for the full control effect.
SMILES,PLK1 PBD block,CCT modulator,Sfp inh,VDR inhibitor,G9a block,MmCpn inh
COC(=O)/C(=C\C(=O)c1ccccc1)Nc1ccc(OC)cc1,-3%,-4,3%,7%,14µM*,0%
CCOCCc1nnc(NC(=O)C(=O)c2cc(C)n(-c3ccc(C)c(C)c3)c2C)s1,.,.,.,-1%,?,.
COc1cc(OC)c(Nc2cc(C)nc3nc(C)nn23)cc1Cl,-2%,1,4%,-7%,?,-2%
CCOC(=O)c1cnc2ccccc2c1Nc1cccc(OC)c1,.,.,.,-4%,5%[59 µM],.
COC(=O)CCC(=O)Nc1ccc(C)cc1OC(=O)CCC(=O)OC,-18%,1,79µM*,4%,-17%[12.7 µM],-1%
Cc1cccc(S(=O)(=O)Nc2cccc3c2C(=O)c2ccccc2-3)c1,10%,-1,-18%,-10%,-18%[59 µM],-3%
O=C1c2ccccc2C(=O)c2c1ccc1c(=O)n(C3CCCCC3)[nH]c21,-9%,-4,-12%,-14%,7.9µM*,2%
COc1ccccc1N1CCN(C(=O)c2cc3cc(F)ccc3[nH]2)CC1,?,-1,3%,-18%,-11%,0%
CC(=O)Nc1nnc(SCc2cc(=O)c3cccc(Cl)c3[nH]2)s1,.,.,.,6%,31%[59 µM],.
Cc1ccc(CSC2=NCCN2C(=O)c2ccc([N+](=O)[O-])cc2)cc1,-11%,0,9%,-7%,20µM*,-28%
CCS(=O)(=O)NCCc1sc2nc(-c3ccc(OC)cc3)nn2c1C,.,.,.,2%,10%[59 µM],.
COc1cc(N=Nc2ccc(Br)cc2)cc(C=O)c1O,27µM*,-2,.,.,.,.
O=C(/C=C/c1ccc(Cl)c([N+](=O)[O-])c1)Nc1ccc(N2CCCC2)c(Cl)c1,2%,-1,7%,2%,-3%[59 µM],-1%
N#CC1=C(S)N(c2ccccc2)C(c2ccc(-c3cc(Cl)ccc3Cl)o2)NC1=O (stereo unspecified),?,-1,28µM*,79µM*,?,-8%
CCOC(=O)N1CCN(C(=O)CCCn2c(=S)[nH]c3ccc(Br)cc3c2=O)CC1,-9%,-2,-2%,-4%,10µM*,0%
CC(=O)N1CCc2cc(CNS(=O)(=O)c3ccc(Cl)s3)ccc21,.,.,.,12%,6%[59 µM],.
C[C@]12c3[nH]c4cc(-c5ccco5)ccc4c3CCN1C(=O)[C@@H](CC(=O)NCCC1=CCCCC1)C[C@@H]2C(=O)N1CCCCC1,21µM*,0,.,?,.,-3%
N#Cc1cc2c(nc1SCc1cccnc1)CCCCC2,-6%,-5,79µM*,-12%,3%[59 µM],.
CC(=O)Nc1cccc(C(=O)OC(C)C(=O)Nc2ccc(S(=O)(=O)N3CCCC3)cc2)c1 (stereo unspecified),6%,0,.,8%,50µM*,-2%
CCCCC(CC)COS(=O)(=O)O (stereo unspecified),.,.,-3%,2%,-3%[12.7 µM],.
Cc1cc(C)cc(-n2ccnc2SCC(=O)Nc2ccc(C)cc2C)c1,.,.,.,-7%,11µM*,.
O=c1[nH]c2ccc(NCc3ccccc3OCc3ccc(Cl)cc3)cc2[nH]1,1%,2,-28%,13%,25µM*,-1%
COc1ccc(S(=O)(=O)N(C)CC(=O)Nc2ccccc2SC)cc1,-8%,-1,-9%,-26%,72%[59 µM],2%
CC(=O)c1cnc(-c2ccccc2Cl)s1,-6%,-2,14%,1%,-6%,-7%
O=c1c2ccccc2ccc2ccccc12,4%,0,.,-6%,16%[2.33 µM],-7%
SMILES,PLK1 PBD block,CCT modulator,Sfp inh,VDR inhibitor,G9a block,MmCpn inh
Cc1cc(C(=O)CN2C(=O)NC(Cc3c[nH]c4ccccc34)C2=O)c(C)n1C (stereo unspecified),-1%,-2,-5%,-11%,50µM*,-4%
COc1ccc(C(=O)Nc2nnc(SCc3cc(=O)n4cc(Cl)ccc4n3)s2)cc1,.,.,.,17%,-2%[59 µM],.
COc1ccc2c(/C=N/Nc3ccc(C(=O)O)cc3)c[nH]c2c1,-26%,0,-26%,-20%,?,-8%
CCn1c(C)c(CS(=O)(=O)c2ccccc2)[nH]c1=O,3.4µM*,1,25µM*,?,1µM*,1%
CCOc1ccc(C(=O)c2cn(CC(=O)Nc3ccc(F)cc3)c3cc4c(cc3c2=O)OCO4)cc1,.,.,.,-4%,-2%[59 µM],.
COc1cccc(C(=O)OCCNC(=O)c2cccnc2)c1,1%,-1,6%,13%,50µM*,-1%
COc1ccc2c(c1)OC(C)(C)C(c1ccccc1)C2c1ccc(OCCN2CCCC2)cc1 (stereo unspecified),.,.,50µM*,-7%,?,.
CCc1ccccc1NC(=O)c1ccc(=O)n(Cc2ccc(F)cc2)c1,.,.,.,7%,3%[59 µM],.
O=C(CSc1ccccc1)Nc1ccc2c(c1)OCCO2,?,-6,10%,-15%,79µM*,1%
C/C(=N/NC(=O)Cc1cccn1C)c1ccccc1,-4%,-3,7%,-3%,-36%,1%
CCc1nn(CC(=O)N2CCCCC2)c(=O)c2cc3sccc3n12,.,.,.,4%,7%[59 µM],.
CCOc1ccc(C(=O)Nc2ccc(N3CCCC3)cc2)cc1,-8%,1,?,-8%,?,-3%
O=C(NCc1ccco1)c1cc2cc(Br)ccc2o1,11µM*,-1,20µM*,89µM*,8.9µM*,2%
CCOc1ccc(C2=Nc3ccc(Br)cc3C(c3ccc(N4CCOCC4)cc3)=NN2)cc1,4%,-2,9%,-2%,45µM*,2%
Nc1ncnc2c1nc(Br)n2[C@@H]1O[C@H]2COP(=O)(O)O[C@@H]2[C@@H]1O,.,.,9%,2%,36%[59 µM],.
Cn1c(N)c(C(=O)COC(=O)C2(c3ccc(F)cc3)CCCC2)c(=O)n(C)c1=O,-6%,0,-18%,-1%,12%[59 µM],1%
COc1ccc(-c2csc(NC(=O)CS(=O)(=O)c3ccccc3)n2)cc1,5%,0,.,12%,45µM*,?
COc1ccc(NC(=O)COCc2cc(-c3ccco3)on2)cc1Cl,.,.,.,6%,-33%[59 µM],.
COc1cc(NCCC(=O)c2cccs2)c(OC)cc1Cl,-13%,1,-9%,18%,7.9µM*,0%
Cc1cccc(C(=O)NC(=S)NNC(=O)COc2c(C)cccc2C)c1,-21%,0,-15%,-4%,7.9µM*,-5%
N[C@@H](CCC(=O)N[C@H](CSN=O)C(=O)NCC(=O)O)C(=O)O,.,.,.,?,8.9µM*,.
O=C(Nc1ccccc1N1CCCCC1)c1ccc(-c2cccc(Cl)c2)o1,-6%,0,-21%,-5%,-1%[59 µM],-1%
CCOC(=O)c1sc(NS(=O)(=O)c2ccc(C)cc2)nc1C,-3%,1,2%,-1%,50µM*,-2%
O=C(CCl)N1c2ccccc2SCC1c1ccccc1 (stereo unspecified),3µM*,0,-2%,?,?,0%
O=C(NCCNCc1ccc(F)cc1)c1ccco1,-5%,0,-21%,4%,7.9µM*,-1%
